# Laboratory results from PubChem BioAssay (EPA / NIEHS).
# Activity calls are given as the source filed them. The calls were made as follows: active = hit-call score of the fitted dose curve at least 0.9, where 1 is the maximum; inactive = score below 0.9. Peptide text beside a SMILES is read from it.
# Experiment: CCTE_Shafer_MEA_acute_network_burst_percentage: CCTE's Neural Acute Assay for Percentage of Network Bursts, Shafer Lab (AID 2284022);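 also: curves fitted for loss so actives lower network burst percentage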
# Method: CCTE_Shafer_MEA_acute assay is conducted using Axion Biosystems 48 well microelectrode array (MEA) plates and Maestro recording system. Each well of the MEA plate contains a grid of 16 microelectrodes embedded in the culture surface. Electrically active cells, such as neurons, can be cultured over the electrodes, and electrical activity in these cells can be recorded extracellularly. The spontaneous firing of neurons is captured from each electrode on a microsecond timescale providing both temporally and spatially precise data. […] The CCTE_Shafer_MEA_acute assay uses primary cultures of rat cortical neurons. As these cultures mature over time, neural networks develop functional activity and form cohesive networks in which electrical activity can be highly coordinated. Baseline 40-minute recordings are made on days post-plating 13 or 15, followed by a secondary 40-minute recording after chemical exposure.CCTE_Shafer_MEA_acute_network_burst_percentage is a component of the CCTE_Shafer_MEA_acute assay. It measures the percent of spikes (action potential firings) in network bursts (temporally-clustered groups of spikes across multiple electrodes) as the number of spikes occuring in network bursts divided by the total number of spikes during a recording in a microelectrode array (MEA) using Axion Biosystems Maestro 768 channel amplifier with the AxIS adaptive spike detector. The recordings before and after chemical treatment are used to calculate a percent change in the network burst percentage in each well.Data from the assay component CCTE_Shafer_MEA_acute_network_burst_percentage was analyzed into 1 assay endpoint. This assay endpoint, CCTE_Shafer_MEA_acute_network_burst_percentage, was analyzed in the negative analysis fitting direction relative to DMSO as the negative control and baseline of activity. Using a type of functional reporter, gain or loss-of-signal activity can be used to understand electrical activity.
# Spontaneous activity in the cortical cultures was recorded using an Axion Biosystems Maestro 768 channel amplifier and Axion Integrated Studios (AxIS) v1.8 (or later) software. The amplifier recorded from all channels simultaneously (gain = 1200 x; sampling rate = 12.5 kHz/channel): raw signals were filtered with a Butterworth band-pass filter (300-5000 Hz), which filters out slower local field potentials leaving only fast potentials, i.e., "spikes", arising from extracellular currents associated with action potentials (Pine 2006; Wheeler and Nam 2011). On-line spike detection of filtered signals was conducted with the AxIS adaptive spike detector, using a threshold of 8x the root mean squared (rms) noise on each channel. Any electrodes with rms noise levels greater than 5 uV were grounded (e.g., no data were recorded). Once grounded, an electrode was grounded for the duration of the experiment. All recordings were conducted at 37 C. Wells were deemed usable if on the day of the exposure >/= 10 electrodes were active (defined as >/= 5 spikes/min). On DIV 13 or 15, a minimum of three wells from one cortical culture preparation were treated with each compound (0.03-40 uM). Prior to recording baseline activity, each mwMEA plate was placed in the Maestro at 37 C and allowed to sit for 20 min while firing rates stabilized. Baseline activity (40 min) was recorded before the addition of each compound. An additional 40 min of spontaneous activity was recorded in the presence of each compound. Changes in network parameters relative to baseline were assessed following compound treatment.
Compound,outcome,AC50
C1CNCCN1,inactive,–
CCCC(C)C(=O)OCC (stereo not drawn),inactive,–
CC(CCC(=O)O)(c1ccc(O)cc1)c1ccc(O)cc1,inactive,–
COC(=O)[C@H](Cc1ccccc1)NC(=O)[C@@H](N)CC(=O)O (H-Asp-Phe-OMe),inactive,–
CCCCCCCCCCCC(=O)N(C)CC(=O)O,–,23.1 µM (active)
CC1(C)CC(O)CC(C)(C)N1[O],–,0.0204 µM (active)
CC/C=C\CCOC(=O)c1ccccc1O,inactive,–
CC(C)C(=O)OCCc1ccccc1,inactive,–
Nc1cccc(N)n1,–,0.00318 µM (active)
Cc1c(C(=O)c2c[nH]n(C)c2=O)ccc(S(C)(=O)=O)c1C1=NOCC1,inactive,–
c1ccc(Nc2cccc3ccccc23)cc1,–,27.8 µM (active)
Nc1nc(N)nc(-c2ccccc2)n1,inactive,–
Oc1ccccc1Cc1ccccc1O,–,1.96 µM (active)
